In PubChem BioAssay (Tox21):
Inconclusive results are not listed. Active and inactive are the calls of the source. Unless noted, the call rests on the fitted dose curve.

How the values were obtained:
[1] = qHTS assay to identify small molecule agonists of the vitamin D receptor (VDR) signaling pathway - cell viability counter screen (AID 743224; active means well fitted cell-killing curve with a large enough effect in the repeat runs; further: series mostly up to about 63 µM; nearly all actives have a fitted effect of over 50% in size)
Procedure, shortened: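 VDR-bla cell line, quantitative HTS format; 16 h compound incubation (37C, 5% CO2); ATP-based CellTiter-Glo luminescence measured in the reporter assay wells.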

[2] = qHTS assay to identify small molecule antagonists of the vitamin D receptor (VDR) signaling pathway - cell viability counter screen (AID 743225; active means well fitted cell-killing curve with a large enough effect in the repeat runs; further: nearly all actives have a fitted effect of over 50% in size)
Procedure, shortened: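 Parallel cytotoxicity test: VDR-UAS-bla HEK 293T, 3 nM (final) 1-alpha,25-dihydroxyvitamin D3 with test compound, 16 h, 37C. Endpoint is CellTiter-Glo luminescence in the same wells.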

[3] = qHTS assay to identify small molecule agonists of the NFkB signaling pathway (AID 1159509; active means well fitted curve in the direction sought with a large enough effect in the signal ratio in the repeat runs, not every such curve was filed as active; the % refers to the signal ratio; further: series mostly up to about 61 µM)
Procedure, shortened: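 NFkB-bla ME-180 cells carry a beta-lactamase reporter under an NF-kB response element. They were plated overnight, then exposed to compounds for 5 h at 37 C. Read-out is LiveBLAzer FRET after 1.5 hr at room temperature (405 nm excitation; 460/530 nm emission).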

[4] = qHTS assay to identify small molecule agonists of the NFkB signaling pathway - cell viability counter screen (AID 1159515); further: series mostly up to about 61 µM; nearly all actives have a fitted effect of over 55% in size
Procedure, shortened: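 Viability in NFkB-bla ME-180 cells was measured by CellTiter-Glo luminescence, 30 min room temperature, in wells already treated 5 hr with compounds and read for reporter FRET.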

[5] = qHTS assay to identify small molecule agonists of the endoplasmic reticulum stress response signaling pathway (AID 1159516; active means well fitted activation curve with a large enough effect in the signal ratio in the repeat runs, not every such curve was filed as active; the % refers to the signal ratio)
Procedure, shortened: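 ER stress element reporter (bla) in HeLa. 1,500 cells/well, overnight attachment; 5 hr compound; 2 hr RT substrate; dual-emission fluorescence.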

[6] = qHTS assay to identify small molecule agonists of the endoplasmic reticulum stress response signaling pathway - cell viability counter screen (AID 1159517);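 further: HeLa cells carrying an ER stress response element beta-lactamase reporter; series mostly up to about 61 µM; nearly all actives have a fitted effect of over 50% in size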
Procedure, shortened: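 HeLa cells carrying an ESRE-driven beta-lactamase reporter receive compound for 5 hr at 37 C. Cell viability is then gauged with CellTiter-Glo by luminescence, 30 min at room temperature.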

[7] = qHTS assay to identify small molecule antagonists of the retinoid-related orphan receptor gamma (ROR-gamma) signaling pathway - cell viability counter screen (AID 1159520; active means well fitted cell-killing curve with a large enough effect in the repeat runs; further: nearly all actives have a fitted effect of over 50% in size)
Procedure, shortened: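 Cytotoxicity was read from cellular ATP (CellTiter-Glo luminescence) after 16 hr at 37 C with 1 uM doxycycline induction. The inducer was added 2 hr after compound transfer to Tet-on ROR gamma CHO cells.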

[8] = qHTS assay to identify small molecule agonists of the AP-1 signaling pathway - cell viability counter screen (AID 1159525); further: nearly all actives have a fitted effect of over 55% in size
Procedure, shortened: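 Luminescent ATP readout (Cell Titer Glo, 30 min RT), normalised to DMSO and tetra n-octyl ammonium bromide controls. Cells were ME-180 AP-1-bla in 0.5% dialyzed FBS Opti-MEM, with a 5 h, 37 °C compound exposure.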

[9] = qHTS assay to identify small molecule agonists of the AP-1 signaling pathway (AID 1159526)

Measured: Potency

NNS(=O)(=O)c1ccc(Oc2ccc(S(=O)(=O)NN)cc2)cc1
inactive: all assays above

Cc1ccc(C)c(N)c1
inactive: all assays above

COc1nc(C)nc(NC(=O)NS(=O)(=O)c2ccccc2OCCCl)n1
inactive: all assays above

CCOc1ccc(OCC)c(Cl)c1
inactive: all assays above

O=S(=O)(O)C(F)(F)F
inactive: all assays above

CCc1nnc(NS(=O)(=O)c2ccc(N)cc2)s1
inactive: all assays above

FC(F)(F)c1ccccc1
inactive: all assays above

CCOC(=O)[C@H](CCc1ccccc1)N[C@@H](C)C(=O)N1Cc2cc(OC)c(OC)cc2C[C@H]1C(=O)O
inactive: all assays above

Cc1onc(-c2ccccc2)c1C(=O)Cl
inactive: all assays above

O=C(O[C@@H](C(=O)O)[C@@H](OC(=O)c1ccccc1)C(=O)O)c1ccccc1
inactive: all assays above

CN1C(=O)CC(c2ccccc2)C1=O (stereo unspecified)
inactive: all assays above

OCCN(CCO)CCN(CCO)CCO
inactive: all assays above

CCOC(=O)c1cc(=O)c2c(OCC(COc3cccc4oc(C(=O)OCC)cc(=O)c34)OC(=O)[C@@H](N)CCCCN)cccc2o1
inactive: all assays above

CC(CNC1CCCCC1)OC(=O)c1ccccc1 (stereo unspecified)
inactive: all assays above

c1ccc(CN(CC2=NCCN2)c2ccccc2)cc1
inactive: all assays above

CC1=C(O)C(=O)OC1C (stereo unspecified)
not listed: [2]
inactive: all other assays above

Cc1cc(S(=O)(=O)O)c(N)cc1Cl
inactive: all assays above

O=C1CCC(C2CCCCC2)CC1
inactive: all assays above

OC[C@H]1O[C@@H](O[C@H]2[C@H](O)[C@@H](O)[C@H](O)O[C@@H]2CO)[C@H](O)[C@@H](O)[C@H]1O
inactive: all assays above

CCCCCCCCCC/C=C/C#N
inactive: all assays above

CCN(CC)CCNC(=O)COc1ccc(Cl)cc1
inactive: all assays above

CCC1(C)NC(=O)NC1=O (stereo unspecified)
not listed: [2]
inactive: all other assays above

O=C(Cl)c1cccc([N+](=O)[O-])c1
not listed: [2]
inactive: all other assays above

C=O
inactive: all assays above

COc1ccccc1N1CCN(CCCNc2cc(=O)n(C)c(=O)n2C)CC1
inactive: all assays above

OCCN1CCN(CCO)CC1
inactive: all assays above
